Only some compounds are listed: those with a hit (about 27% of all), similar ones and a draw of the others.
CYP2C9 activ = increases human cytochrome P450 2C9 activity | P11712 | recombinant CYP2C9, luciferin-H conversion, luminescence; active compounds read high; factor 1 = untreated enzyme, 0 = blocked | activation factor at 5 µM | 1.4% of 96,000 active;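 active = activation factor of 2 or more for CYP2C9 at a 5 µM dose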;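 note: 0 = sulfaphenazole-blocked wells and 1 = vehicle-only wells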
Target sequence (P11712 whole entry, looked up): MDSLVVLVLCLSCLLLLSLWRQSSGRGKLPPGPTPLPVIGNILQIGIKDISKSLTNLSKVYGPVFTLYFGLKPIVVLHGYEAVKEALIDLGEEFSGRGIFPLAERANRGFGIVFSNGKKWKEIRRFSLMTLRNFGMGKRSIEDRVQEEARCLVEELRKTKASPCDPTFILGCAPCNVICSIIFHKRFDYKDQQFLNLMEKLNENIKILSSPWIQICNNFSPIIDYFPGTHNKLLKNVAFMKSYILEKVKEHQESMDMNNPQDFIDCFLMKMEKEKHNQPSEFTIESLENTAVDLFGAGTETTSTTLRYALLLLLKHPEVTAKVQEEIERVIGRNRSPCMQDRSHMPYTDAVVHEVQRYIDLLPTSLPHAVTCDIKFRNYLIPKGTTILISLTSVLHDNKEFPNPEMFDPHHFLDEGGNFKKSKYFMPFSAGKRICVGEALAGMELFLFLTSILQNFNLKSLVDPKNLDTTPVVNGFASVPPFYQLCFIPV
EphB4 ephrin blk = EphB4-ephrin-B2 interaction antagonism; EphB4 LBD / TNYL-RAW-Alexa532 peptide, fluorescence polarization; inhibition, % at 7 µM; 0.15% of 97,000 active; AID 720;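 active = inhibition above the screen-wide mean inhibition plus 3 SD, cut at about 15% in these data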;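 note: 0% = DMSO wells and 100% = excess unlabeled TNYL-RAW peptide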
CYP2C19 inhib = blocks human cytochrome P450 2C19. P33261. CYP2C19 Supersomes, luciferin-H EGE luminescence, 30 min. inhibition, % at 5 µM. 21% of 96,000 active;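 active = CYP2C19 inhibition above a set limit at 5 µM in the primary screen, cut at about 50% in these data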;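 note: plate controls were negative control wells for no effect and 2.5 mM tranylcypromine positive control for full effect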
CYP2C9 inh = blocks human cytochrome P450 2C9; CYP2C9 Supersomes, luciferin-H conversion, luminescence; inhibition, % at 5 µM; 20% of 96,000 active;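 active = blocking of liver enzyme CYP2C9 beyond about 50% at 5 µM, limit read from the data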
CYP2C19 activ = cytochrome P450 2C19 (human) activation; 96,000 tested, under 10 active; recombinant CYP2C19, luciferin-H EGE luminescence; active compounds read high; 0 = fully inhibited enzyme, 1 = untreated enzyme; P33261; AID 1025; activation factor at 5 µM;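 active = activation factor of at least 2 at 5 µM in the primary screen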;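 note: 0 = wells with 2.5 mM tranylcypromine and 1 = vehicle-only wells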
* = called active by the depositor; x = no result given.

SMILES	CYP2C9 activ	EphB4 ephrin blk	CYP2C19 inhib	CYP2C9 inh	CYP2C19 activ
COc1cc(/C=C/c2c([N+](=O)[O-])c(=O)n(C)c(=O)n2C)cc(OC)c1OC	0.8	3	4	17	1
Cc1noc(C)c1COC(=O)c1cc2c3ccccc3n(C)c2s1	0.2	-2	57*	81*	0.4
COC(=O)c1sccc1NS(=O)(=O)c1ccc(OC)cc1	1	-7	37	0	0.6
COc1ccc(C(=O)NNc2ccccc2)cc1OC	0.9	-1	15	8	0.8
CC1Cc2nc(SCC(N)=O)n(C)c(=O)c2S1 (stereo not given)	0.9	x	-4	14	1
O=[n+]1cc(-c2cc3ccccc3o2)n([O-])c2c1CCCC2	1	x	-1	-2	1
Cc1ccc(S(=O)(=O)NCC(=O)NCc2ccncc2)cc1	x	9	x	x	x
COc1ccc(-c2nnc(SCC(=O)NC(C)c3ccccc3)o2)cc1OC (stereo not given)	1.1	2	62*	-10	0.4
Cc1ccc(CNCC(O)(c2ccccc2)c2ccc(F)cc2)cc1 (stereo not given)	0.8	5	13	24	0.9
Cc1c(Cl)c(C(=O)NC2CCCC2)nn1C	x	4	x	x	x
COC(=O)CC(NS(=O)(=O)c1cccs1)c1ccccc1Cl (stereo not given)	0.5	0	94*	48	0.1
CC(c1nnc(Sc2nnnn2-c2ccccc2)n1-c1ccc(F)cc1)N(C)C (stereo not given)	0.6	5	10	39	0.9
OC(COc1ccccc1Cl)CN1CCN(CC(O)COc2ccccc2Cl)CC1 (stereo not given)	0.9	0	43	14	0.6
O=C(CN1CCCCC1)Nc1ccc(S(=O)(=O)NC2CCCCC2)cc1	0.3	-15	47	72*	0.5
COc1ccccc1C(=O)Nc1ccccc1SC	1.1	-4	5	-14	0.9
O=C1C2ON(c3ccccc3)C(c3ccncc3)C2C(=O)N1c1ccc(N2CCOCC2)cc1 (stereo not given)	0.6	1	26	45	0.7
Cc1cc(NS(=O)(=O)c2ccc(Br)s2)no1	x	2	x	x	x
CN(C)c1ccc(/C=C(/NC(=O)c2ccccc2)C(=O)N/N=C/c2ccc([N+](=O)[O-])c(O)c2)cc1	0.7	13	1	31	1
O=C(Nc1nc2ccccc2[nH]1)C1CCN(S(=O)(=O)c2cccs2)CC1	1	1	-2	1	1
Cc1ccc(CN(C)CCc2ccccn2)cc1	0.8	2	44	15	0.6
CC(C)N(Cc1nc(-c2ccccc2)no1)C(=O)CCCN1C(=O)c2ccccc2C1=O	0.3	-4	67*	67*	0.3
N#C/C(=C/c1cc(Br)cs1)C(=O)NCC1CCCO1 (stereo not given)	1.5	-8	19	-54	0.8
Cc1cc(NC(=O)CSc2nc(-c3ccccc3)c(C#N)c(=O)[nH]2)no1	0.3	5	8	70*	0.9
O=C1c2ccccc2C(=O)N1Cc1ccco1	1	-6	34	-4	0.7
COc1ccc(S(=O)(=O)N(CC(=O)N2CCOCC2)c2cc(Cl)ccc2OC)cc1OC	0.7	x	10	33	0.9
SMILES	CYP2C9 activ	EphB4 ephrin blk	CYP2C19 inhib	CYP2C9 inh	CYP2C19 activ
COc1ccccc1NC(=O)N1CCN(c2ccccn2)CC1	1.8	3	25	-78	0.7
O=C(Nc1ccccc1Cl)C1CCCN(S(=O)(=O)c2ccc(F)cc2)C1 (stereo not given)	0.7	4	71*	32	0.3
Cc1cc(C)c(OCCCCn2cnc3ccccc3c2=O)c(C)c1	0.7	-6	9	28	0.9
N#CC1=C(SCC(=O)c2cc3ccccc3oc2=O)NC(=O)C(C#N)C12CCCC2 (stereo not given)	0.1	0	52*	88*	0.5
CCSc1ccccc1C(=O)Nc1nncs1	1	8	0	-2	1
Cc1ccc2c(c1Br)/C(=N/N1C(=O)c3ccccc3C1=O)C(=O)N2	0.5	-2	30	51*	0.7
C/C(CC(=O)Nc1ccc(Cl)c(Cl)c1)=N\NC(N)=S	0.7	9	72*	29	0.3
COc1ccc(S(=O)(=O)N2CCCC2C(=O)Nc2ccc(C)cc2)cc1 (stereo not given)	0.5	6	76*	54*	0.2
COc1ccccc1-c1cc(C(=O)NCCN2CCOCC2)no1	2.2*	-7	-1	-123	1
CC(C)C(c1nnnn1C(C)(C)C)N1CCN(c2cccc(Cl)c2)CC1 (stereo not given)	0	-2	70*	98*	0.3
Cc1cc2c(n1-c1ccc(Cl)cc1)CC(C)(C)CC2=O	1	-5	48	5	0.5
COc1ccc(N=c2oc3c(OC)cccc3cc2C(=O)NCc2ccco2)cc1OC	0.3	x	50*	72*	0.5
C=CCSc1nc(-c2ccccc2)c(C#N)c(=O)[nH]1	0.6	11	14	44	0.9
Cc1ccccc1-n1c(C)nc2ccccc21	0.5	-6	82*	54*	0.2
CCOC(=O)CCc1c(C)c(C#N)c2nc3ccccc3n2c1-n1ccnc1	1	5	1	-2	1
CCNc1nc(NC(C)C)nc(N(C#N)CCOc2ccccc2)n1	0.6	2	60*	39	0.4
Cc1nnc(SCc2ccccc2C#N)n1-c1ccccc1	0.9	-6	38	10	0.6
CC1CCN(C(=S)NC(=O)C2CCCCC2)CC1	1	11	22	4	0.8
CC1CN(C(=O)CSc2nnc(-c3ccc(Cl)cc3)n2C)CC(C)O1 (stereo not given)	1	-3	-8	-2	1.1
CCOC(=O)c1sc(NC(=O)CSc2ccccn2)c(C#N)c1C	1.1	6	-12	-8	1.1
CCCCOC(=O)Nc1ccc(N2CCCCC2)cc1	0.5	-3	70*	52*	0.3
O=S(=O)(NCC(c1cccnc1)N1CCN(c2ccccc2F)CC1)c1cccs1 (stereo not given)	0.3	1	86*	66*	0.1
CC1=C(C(=O)OCc2ccccc2)C(c2ccco2)C2=C(CC(C)(C)CC2=O)N1 (stereo not given)	0.3	7	63*	67*	0.4
CC12CCC(C(=O)N3CCN(C(=O)C45CCC(C)(C(=O)O4)C5(C)C)CC3)(OC1=O)C2(C)C	x	-5	x	x	x
COC(C)(C)c1cc(C(C)(C)C)nc(N)n1	1	-7	8	4	0.9
SMILES	CYP2C9 activ	EphB4 ephrin blk	CYP2C19 inhib	CYP2C9 inh	CYP2C19 activ
COc1cc(-c2cc(N)n(S(=O)(=O)c3ccccc3)n2)cc(OC)c1OC	0	11	96*	98*	0
CCCCSc1nnc2c(n1)OC(C(=O)c1ccccc1)Nc1ccccc1-2 (stereo not given)	0.1	0	49	87*	0.5
C=CCn1cc(C(=O)NCCCOCC)c(=O)c2cc(S(=O)(=O)N(CC)CC)ccc21	0.4	0	24	56*	0.8
CC(=O)N1CCc2cc(S(=O)(=O)NCCCOC(C)C)ccc21	0.9	2	15	9	0.9
O=C(COc1ccc2c3c(c(=O)oc2c1)CCC3)c1ccc2c(c1)OCO2	0.2	1	58*	82*	0.4
CN(C(=O)C1CCCO1)c1nnc(-c2cnccn2)s1 (stereo not given)	0.9	-5	10	12	0.9
